We go through 14 compounds from PubChem BioAssay (NCI).

What all share (experiment): NCI-60 one-dose screen, 48 h (100 = growth as untreated, 0 = no growth, -100 = all killed)
One assay relates to SK-MEL-2 melanoma. The settings on record: 10 µM unless noted.
For another assay, the system named is EKVX NSCLC. The note with it: 10 µM unless noted.
The subject of the next assay is SN12C renal. The settings on record: 10 µM unless noted.
The test system of a further assay is UO-31 renal. The note with it: 10 µM unless noted.
Another assay has as its system TK-10 renal. The settings on record: 10 µM unless noted.
A further assay has as its system ACHN renal. The settings on record: 10 µM unless noted.
In another assay the test system is CAKI-1 renal. The settings on record: 10 µM unless noted.
The test system of the next assay is HL-60(TB) leukemia. The note with it: 10 µM unless noted.
A further assay deals with CCRF-CEM leukemia. The note with it: 10 µM unless noted.
Another assay deals with A498 renal. The note with it: 10 µM.

The panel holds about 83,000 compounds, 20% with a hit somewhere; the sample as a whole holds those more often.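 96-well plates, one dose, 48 hours. Percent growth reported; active if below 10.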 Unmarked numbers belong to inactive results. The source made the active and inactive calls.

On to `COP(=S)(N1CC1)N1CC1`, for which the growth is 103% in the assay on SK-MEL-2 melanoma; 106% in the assay on EKVX NSCLC; 112% in the assay with SN12C renal; 84.3% in the assay on UO-31 renal; 110% with TK-10 renal; 103% with ACHN renal. In addition, the growth is 93.6% with CAKI-1 renal, 106% in the assay with HL-60(TB) leukemia and 105% in the assay on CCRF-CEM leukemia.
On to `O=C(Nc1ccc(O)cc1)C(Cl)(Cl)Cl`, for which the growth in the assay with SK-MEL-2 melanoma is 99.4%; with EKVX NSCLC it was 98.6%; with SN12C renal, 95.4%; in the assay on UO-31 renal it was 93.4%; in the assay with TK-10 renal it was 106%; in the assay with ACHN renal, 104%. In addition, the growth with CAKI-1 renal was 89.9%; in the assay with HL-60(TB) leukemia, 98.5%; in the assay with CCRF-CEM leukemia it was 106%.
Turning to `Cc1cc(N(CCCl)CCCl)ccc1C=Nc1ccccc1-c1ccccc1`, the growth in the assay on SK-MEL-2 melanoma was 115%; in the assay on EKVX NSCLC, 101%; in the assay with SN12C renal, 54.8%; in the assay with UO-31 renal, 59.5%; with TK-10 renal, 88.2%; in the assay with ACHN renal, 34.4%. Also, the growth in the assay on CAKI-1 renal was 27.6%; with HL-60(TB) leukemia it was 48.4%; in the assay on CCRF-CEM leukemia, 54.2%.
Turning to `CN(C)C(=O)Oc1ccccc1-c1ccccc1`, the growth is 102% with SK-MEL-2 melanoma; 101% in the assay on EKVX NSCLC; 102% in the assay on SN12C renal; 86.3% with UO-31 renal; 109% in the assay with TK-10 renal; 104% with ACHN renal. Further, the growth in the assay on A498 renal was 115%; with HL-60(TB) leukemia, 99.7%; in the assay with CCRF-CEM leukemia it was 96.9%.
For the compound `COC(=O)[C@@H](C)C[C@H](Cc1ccccc1)NC(=O)c1nc([C@@H](C[C@H](C(C)C)N(C)C(=O)[C@@H](NC(=O)[C@H]2CCCCN2C)C(C)C)OC(C)=O)sc1C(C)C`, the growth in the assay with SK-MEL-2 melanoma was 20%; in the assay on EKVX NSCLC, 31.2%; in the assay with SN12C renal, 10.8%; in the assay on UO-31 renal it was 18.3%; in the assay on TK-10 renal it was 45%; in the assay on ACHN renal, 18.4%. The figures for the growth in the assay with A498 renal, with HL-60(TB) leukemia and in the assay with CCRF-CEM leukemia were -9.92% (active), -45.5% (active) and 7.31% (active), respectively.
On to `Nc1ccc(-c2nc3cc(F)ccc3[se]2)cc1F`, for which the growth in the assay with SK-MEL-2 melanoma is 97.7%; with EKVX NSCLC, 49.2%; with SN12C renal, 83%; in the assay with UO-31 renal, 38.5%; in the assay on TK-10 renal, 43.6%; in the assay on ACHN renal, 30.3%. Besides, the figures for the growth with A498 renal and in the assay with HL-60(TB) leukemia were 13.5% and 64.9%, respectively.
Take `CC(C)OC(=O)[C@H](C)NP(=O)(Oc1ccccc1)C1CCCN(O)C1=O` (some centres undefined): the growth was 94.1% in the assay with SK-MEL-2 melanoma; 93.4% in the assay with EKVX NSCLC; 99.2% with SN12C renal; 86.2% in the assay on UO-31 renal; 99.5% with TK-10 renal; 79.4% in the assay on ACHN renal. Moreover, the growth in the assay with CAKI-1 renal is 104%; in the assay with HL-60(TB) leukemia, 94.1%; in the assay on CCRF-CEM leukemia, 91.3%.
Turning to `Cn1cc(-c2csc(-c3cn(CCCCN4CCCCC4)c4ccccc34)n2)c2cccnc21`, the growth was 37.9% in the assay with SK-MEL-2 melanoma; 69.9% in the assay on EKVX NSCLC; 81.8% in the assay on SN12C renal; -77.8% (active) in the assay on UO-31 renal; 50.2% in the assay with TK-10 renal; -96.4% (active) in the assay with ACHN renal. For the same compound, the growth in the assay with A498 renal was 81%; in the assay on HL-60(TB) leukemia, -62.3% (active); in the assay on CCRF-CEM leukemia, -11% (active).
As for `O=C(O)c1c(Cl)n(Cc2ccc(O)cc2)c2ccc(O)cc12`, the growth was 81.6% in the assay on SK-MEL-2 melanoma; 112% with EKVX NSCLC; 102% in the assay on SN12C renal; 61.1% with UO-31 renal; 137% in the assay on TK-10 renal; 112% in the assay with ACHN renal. In addition, the results for the growth in the assay with A498 renal, in the assay on HL-60(TB) leukemia and in the assay with CCRF-CEM leukemia were 107%, 101% and 81.6%, respectively.
For `[Cl][Hg][c]1cc[c]([Hg][Cl])o1`, the growth in the assay with SK-MEL-2 melanoma is 57.9%; with EKVX NSCLC, 20.5%; in the assay with SN12C renal it was 34.9%; with UO-31 renal, 3.18% (active); in the assay with TK-10 renal, 41.8%; in the assay on ACHN renal, 3.3% (active). For the same compound, the growth in the assay on A498 renal was 109%; with HL-60(TB) leukemia, 22.5%; with CCRF-CEM leukemia, 4.4% (active).
For `COC(=O)[C@@H](C)C[C@H](Cc1ccccc1)NC(=O)c1cccc([C@@H](C[C@H](C(C)C)N(C)C(=O)[C@@H](NC(=O)[C@H]2CCCCN2C)C(C)C)OC(C)=O)n1`, the growth was 26.4% with SK-MEL-2 melanoma; 34.3% in the assay with EKVX NSCLC; 17.1% in the assay with SN12C renal; 41.8% with UO-31 renal; 58.7% with TK-10 renal; 30.4% in the assay with ACHN renal. In addition, the growth with A498 renal was -0.869% (active); with HL-60(TB) leukemia, -28.6% (active).
For the compound `CCOC(=O)[C@@H](C)C[C@H](Cc1ccccc1)NC(=O)c1csc([C@@H](C[C@H](C(C)C)N(C)C(=O)[C@@H](NC(=O)[C@H]2C[C@H](O)CCN2C)C(C)C)OC(C)=O)n1`, the growth with SK-MEL-2 melanoma was 16.8%; in the assay with EKVX NSCLC, 47.6%; in the assay on SN12C renal, 20.6%; with UO-31 renal it was 36.1%; with TK-10 renal, 38.4%; in the assay with ACHN renal, 19.7%. In addition, the growth in the assay on CAKI-1 renal is 30.9%; with HL-60(TB) leukemia it was -27.1% (active); in the assay with CCRF-CEM leukemia, 4.67% (active).
Regarding `Nc1ccc(Cl)cc1`, the growth with SK-MEL-2 melanoma was 95.7%; with EKVX NSCLC it was 95.7%; in the assay on SN12C renal, 95.3%; in the assay on UO-31 renal it was 94.9%; in the assay with TK-10 renal it was 92.3%; in the assay with ACHN renal, 108%. Besides, the results for the growth in the assay on A498 renal, in the assay on HL-60(TB) leukemia and in the assay with CCRF-CEM leukemia were 103%, 95% and 98.2%, respectively.
In the case of `CC1(C)[C@H](O)[C@H](F)C[C@@]2(C)Oc3ccc(C(=O)Nc4ccc5c(c4)NC(=O)C54CCN(CCCCC#N)CC4)cc3C[C@H]12`, the growth in the assay with SK-MEL-2 melanoma was 28.8%; in the assay with EKVX NSCLC it was 82.1%; in the assay with SN12C renal, 69.9%; with UO-31 renal, 31.5%; with TK-10 renal it was 59.1%; in the assay with ACHN renal it was 43.1%. For the same compound, the values for the growth with CAKI-1 renal, with HL-60(TB) leukemia and in the assay with CCRF-CEM leukemia were 56.5%, 30.5% and 13.8%, respectively.
